This is part of a sample that, as a whole, favours compounds with a hit. Of some 83,000 tested, about 20% had one in any assay.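 Values shown are percent growth following 48 h exposure of cells in 96-well plates to a single concentration of compound; below 10 was considered active.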 The source made the active and inactive calls.
Experiments:
Assay in all cases: NCI-60 one-dose screen, 48 h (100 = growth as untreated, 0 = no growth, -100 = all killed)
Settings in all cases: 10 µM unless noted
SK-MEL-2 melanoma = test system: SK-MEL-2 melanoma
EKVX NSCLC = test system: EKVX NSCLC
SN12C renal = test system: SN12C renal
UO-31 renal = test system: UO-31 renal
TK-10 renal = test system: TK-10 renal
ACHN renal = test system: ACHN renal
A498 renal = test system: A498 renal
CCRF-CEM leukemia = test system: CCRF-CEM leukemia
MOLT-4 leukemia = test system: MOLT-4 leukemia
SR leukemia = test system: SR leukemia

Measured: growth

Cc1c(C(=O)Nc2nc3ccccc3[nH]2)cnn1-c1ccccn1
inactive: SK-MEL-2 melanoma 105% | EKVX NSCLC 103% | SN12C renal 114% | UO-31 renal 104% | TK-10 renal 98.3% | ACHN renal 114% | A498 renal 96.4% | CCRF-CEM leukemia 90.8% | MOLT-4 leukemia 77.5% | SR leukemia 83.8%

COc1ccc(Nc2nc(SCC(C)C)nc(-c3ccc(F)cc3)c2C#N)cc1
inactive: SK-MEL-2 melanoma 72.4% | EKVX NSCLC 69.4% | SN12C renal 85.9% | UO-31 renal 68.9% | TK-10 renal 92.1% | ACHN renal 72% | A498 renal 30.7% | CCRF-CEM leukemia 33.3% | MOLT-4 leukemia 57.2% | SR leukemia 20.1%

CCN(CC)c1ccc2c(c1)Oc1nc(N)c(C#N)c(N)c1C2Sc1ccc(OC)cc1 (stereo not given)
inactive: TK-10 renal 23.1% | ACHN renal 32.2% | A498 renal 106%
active: SK-MEL-2 melanoma -61.2% | EKVX NSCLC 4.46% | SN12C renal 4.18% | UO-31 renal -44.7% | CCRF-CEM leukemia 0.612% | MOLT-4 leukemia 2.47% | SR leukemia -9.3%

CCN1CCC[C@H]1c1cc(O)c2c(c1OC)C[C@H]1C[C@H]3[C@H](N)C(=O)C(C(N)=O)=C(O)[C@@]3(O)C(=O)C1=C2O
active: SK-MEL-2 melanoma -43.9% | EKVX NSCLC -8.34% | SN12C renal -3.68% | UO-31 renal -5.6% | TK-10 renal -8.12% | ACHN renal -2.88% | A498 renal -14.7% | CCRF-CEM leukemia 1.43% | MOLT-4 leukemia -16.8% | SR leukemia -18.8%

Cc1c(Cl)cccc1NC(=O)c1sc2nc3c(cc2c1N)COCC3
inactive: SK-MEL-2 melanoma 29.4% | EKVX NSCLC 60.3% | SN12C renal 44.1% | UO-31 renal 49.2% | TK-10 renal 57% | ACHN renal 44.2% | A498 renal 18.1% | CCRF-CEM leukemia 21.1% | MOLT-4 leukemia 27.5% | SR leukemia 15.4%

NC(=O)c1ccc(C2C3=C(CCCC3=O)OC3=C2C(=O)c2ccccc2C3=O)cc1 (stereo not given)
active: SN12C renal -3.43% | MOLT-4 leukemia -17.4% | SR leukemia 8.38%
inactive: SK-MEL-2 melanoma 20.6% | EKVX NSCLC 24.6% | UO-31 renal 90.6% | TK-10 renal 98.2% | ACHN renal 27.9% | A498 renal 131% | CCRF-CEM leukemia 15%

N#Cc1nc(-c2ccccc2)oc1S(=O)(=O)NCC(c1ccc(Cl)cc1)N1CCCCC1 (stereo not given)
inactive: SK-MEL-2 melanoma 72.2% | EKVX NSCLC 106% | SN12C renal 65.6% | UO-31 renal 65.5% | TK-10 renal 112% | ACHN renal 82.7% | A498 renal 102% | SR leukemia 12.2%
active: CCRF-CEM leukemia 1.94% | MOLT-4 leukemia 1.32%

NC(=O)CN1C(=O)c2ccccc2C1=O
inactive: SK-MEL-2 melanoma 108% | EKVX NSCLC 104% | SN12C renal 97.7% | UO-31 renal 90.4% | TK-10 renal 103% | ACHN renal 105% | A498 renal 92% | CCRF-CEM leukemia 96.6% | MOLT-4 leukemia 99.1% | SR leukemia 87.8%

N#Cc1ccc(Oc2ccc3ccc(=O)oc3c2)cc1
inactive: SK-MEL-2 melanoma 135% | EKVX NSCLC 110% | SN12C renal 105% | UO-31 renal 99.1% | TK-10 renal 116% | ACHN renal 98.2% | A498 renal 99% | CCRF-CEM leukemia 101% | MOLT-4 leukemia 100% | SR leukemia 82.9%

CC[C@]12C=CCN3CC[C@@]4(c5ccc(OC)cc5N(C)[C@H]4[C@@](O)(C(=O)OC)[C@@H]1OC(=O)CCC(=O)O[C@H]1CC[C@H]4[C@@H]5CC[C@H]6CC(=O)CC[C@]6(C)[C@H]5CC[C@]14C)[C@@H]32
active: SK-MEL-2 melanoma 8.52% | CCRF-CEM leukemia 7.55% | MOLT-4 leukemia 1.58% | SR leukemia -10.4%
inactive: EKVX NSCLC 21.2% | SN12C renal 24.8% | UO-31 renal 13.3% | TK-10 renal 21.2% | ACHN renal 19.1% | A498 renal 12.3%

C[C@H](Oc1cc(-c2cnn(C3CCNCC3)c2)cnc1N)c1c(Cl)ccc(F)c1Cl
active: SR leukemia -22.1%
inactive: SK-MEL-2 melanoma 71.1% | EKVX NSCLC 79.6% | SN12C renal 54.2% | UO-31 renal 61.7% | TK-10 renal 88.7% | ACHN renal 75.6% | A498 renal 68% | CCRF-CEM leukemia 34.6% | MOLT-4 leukemia 14%

N#Cc1c(-c2ccc(F)cc2)c(C#N)c2c(C#N)c(N)nn2c1N
inactive: SK-MEL-2 melanoma 102% | EKVX NSCLC 96.8% | SN12C renal 104% | UO-31 renal 75.4% | TK-10 renal 86.4% | ACHN renal 95.7% | A498 renal 93.7% | CCRF-CEM leukemia 104% | MOLT-4 leukemia 85.9% | SR leukemia 93.7%

O=C(/C(=C\c1c(-c2ccccc2)[nH]c2ccccc12)S(=O)(=O)c1ccccc1)c1ccccc1
active: MOLT-4 leukemia 3.71%
inactive: SK-MEL-2 melanoma 35.8% | EKVX NSCLC 28.7% | SN12C renal 82% | UO-31 renal 60.9% | TK-10 renal 78.2% | ACHN renal 48.7% | A498 renal 54.3% | CCRF-CEM leukemia 21% | SR leukemia 15.1%

Cc1nn(-c2ccc(-c3ccc(OC(F)(F)F)cc3)cc2)c2nc(-c3ccccc3)nc(N)c12
inactive: SK-MEL-2 melanoma 101% | EKVX NSCLC 97.7% | SN12C renal 92.5% | UO-31 renal 82.4% | TK-10 renal 89.7% | ACHN renal 100% | A498 renal 90.2% | CCRF-CEM leukemia 88.9% | MOLT-4 leukemia 82.4% | SR leukemia 55.6%

COc1cc(/C=C/C(=O)/C=C/c2cc3ccc(Cl)cc3[nH]c2=O)ccc1O
inactive: SK-MEL-2 melanoma 89.1% | EKVX NSCLC 94.4% | SN12C renal 63.9% | UO-31 renal 60.3% | TK-10 renal 98% | ACHN renal 64.8% | A498 renal 78.8% | CCRF-CEM leukemia 23% | MOLT-4 leukemia 30.3% | SR leukemia 10.8%

COC(=O)c1cncc(C(=O)Nc2ccc(-n3cnc4ccccc43)cc2)c1
inactive: SK-MEL-2 melanoma 105% | EKVX NSCLC 100% | SN12C renal 101% | UO-31 renal 93.8% | TK-10 renal 96.2% | ACHN renal 90.4% | A498 renal 88.3% | CCRF-CEM leukemia 98% | MOLT-4 leukemia 90.2% | SR leukemia 75.4%

CCc1c(C(=O)N[C@@H](C(=O)OCc2ccccc2)C(C)O)[nH]c2ccc(Cl)cc12 (stereo not given in full)
inactive: SK-MEL-2 melanoma 106% | EKVX NSCLC 73.8% | SN12C renal 66.6% | UO-31 renal 11.7% | TK-10 renal 33.6% | A498 renal 67.7% | CCRF-CEM leukemia 79.6% | MOLT-4 leukemia 91.5% | SR leukemia 35.1%
active: ACHN renal 8.62%

O=C(Nc1ccc2ncnc(Nc3cccc(C(F)(F)F)c3)c2c1)c1cccs1
inactive: SK-MEL-2 melanoma 90.7% | EKVX NSCLC 32.5% | SN12C renal 68.5% | UO-31 renal 51.1% | TK-10 renal 47.4% | ACHN renal 47.4% | A498 renal 18.9% | CCRF-CEM leukemia 37.2% | MOLT-4 leukemia 17.6% | SR leukemia 33.8%

[2H]c1nc(Nc2ncc3cc(C(=O)N(C)C)n(C4CCCC4)c3n2)c([2H])c([2H])c1N1C([2H])([2H])C([2H])([2H])NC([2H])([2H])C1([2H])[2H]
active: MOLT-4 leukemia 5.14%
inactive: SK-MEL-2 melanoma 83.9% | EKVX NSCLC 64.4% | SN12C renal 67.9% | UO-31 renal 52.5% | TK-10 renal 37% | ACHN renal 47.1% | A498 renal 76.8% | CCRF-CEM leukemia 38.5% | SR leukemia 26.6%

OCCNc1nc(NCCO)nc(Nc2ccc(C3=NN(c4ccc(Cl)cc4)C(c4ccc(Cl)cc4)C3)cc2)n1 (stereo not given)
inactive: SK-MEL-2 melanoma 52% | EKVX NSCLC 65% | SN12C renal 80.1% | UO-31 renal 45.5% | TK-10 renal 87.6% | ACHN renal 51.1% | A498 renal 85.7% | CCRF-CEM leukemia 25.1% | MOLT-4 leukemia 29.4% | SR leukemia 25.5%

CC(=O)Nc1c(C(=O)Nc2ccccc2)sc2nc3c(cc12)C(OC(C)=O)CCC3 (stereo not given)
inactive: SK-MEL-2 melanoma 89.8% | EKVX NSCLC 99.6% | SN12C renal 89.6% | UO-31 renal 72.9% | TK-10 renal 75.9% | ACHN renal 59.5% | CCRF-CEM leukemia 94.6% | MOLT-4 leukemia 100% | SR leukemia 80%
active: A498 renal -1.22%
